As usually defined, the inhibition is the change of the read-out against control, counted positive when it falls.

Assay [1] concerns the target Nuclear receptor coactivator 3 (Homo sapiens) (UniProt Q9Y6Q9). The experiment in a line: NCOA3 GAL4-fusion reporter inhibition – cell-based, luminescence, quadruplicate, confirmation (AID 588792;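 active = mean inhibition over 43.08%, the solvent-only control mean plus 3 SD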;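 note: 0% = DMSO treated cells and 100% = gossypol at 36 µM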). Conditions: HEK293 GAL4-SRC3 luciferase reporter, at 3.6 µM, stronger effect = higher value. A general note: A reporter such as luciferase makes a cellular process visible.
The subject of assay [2] is transactivating tegument protein VP16 (Human herpesvirus 1), Gal4-VP16 luciferase reporter. The experiment in a line: repression of VP16-driven luciferase reporter – cell-based, luminescence, high throughput, counter-screen for SRC3 inhibitor project (AID 588794; in the data active = inhibition above about 30%). Conditions: mammalian cells, at 3.6 µM, stronger effect = higher value.
Assay [3] addresses Nuclear receptor coactivator 1 (Homo sapiens) (UniProt Q15788). The experiment in a line: NCOA1 GAL4-fusion reporter inhibition – cell-based, luminescence, quadruplicate, confirmation (AID 588820;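 active = mean inhibition above 46.68%, the untreated control wells mean plus 3 SD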;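 note: 0% = DMSO wells and 100% = gossypol 36 µM treated wells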). Conditions: HEK293 GAL4-SRC1 luciferase reporter, at 3.6 µM, stronger effect = higher value.
Assay [4] is described as follows: repression of VP16-driven luciferase reporter – cell-based, luminescence, high throughput, counter-screen for SRC1 inhibitor project (AID 588824; in the data active = inhibition above about 25%). Conditions: cell-based VP16 transactivation luciferase luminescence; at 3.6 µM; stronger effect = higher value.
Assay [5] can be described thus: StAR promoter reporter inhibitors, counter-screen for LRH-1 inverse agonist project, cell-based, luminescence, high throughput (AID 651611; in the data active = inhibition above about 28%). As to conditions: StAR promoter luciferase reporter counterscreen, at 3.6 µM, stronger effect = higher value. In general terms: The purpose of a counterscreen is to sort out artefacts and off-target activity.
Assay [6] deals with Nuclear receptor subfamily 5 group A member 2 (Homo sapiens) (UniProt O00482). The experiment in a line: NR5A2 activity suppression in reporter cells – cell-based, luminescence, confirmation (AID 651613; in the data active = inhibition above about 42%;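 note: HEK293T cells co-transfected with LRH-1 and StAR promoter luciferase reporter; 0% = vehicle wells and 100% = parental cells lacking receptor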). As to conditions: cell-based LRH-1 luciferase reporter, inverse agonism; at 3.6 µM; stronger effect = higher value.
Assay [7] addresses Steroidogenic factor 1 (Homo sapiens) (UniProt Q13285). The experiment in a line: inverse agonism at SF1 nuclear receptor – cell-based, luminescence, high throughput, counter-screen for LRH-1 inverse agonist project (AID 651614; in the data active = inhibition above about 44%;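 note: cells cotransfected with StAR promoter reporter and SF1 expression vector; 0% = vehicle on cells with receptor and 100% = vehicle on cells lacking receptor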). Conditions: cell-based SF1 luciferase reporter, at 3.6 µM, stronger effect = higher value.
Assay [8] is described as follows: compounds suppressing VP16-driven luciferase signal – cell-based, luminescence, high throughput, counter-screen for LRH-1 inverse agonist project (AID 651615). Conditions: Gal4-VP16 luciferase reporter cells, at 3.6 µM, stronger effect = higher value.
For assay [9], the system named is transactivating tegument protein VP16 (Human herpesvirus 1). The experiment in a line: compounds suppressing VP16-driven luciferase signal – cell-based, luminescence, single concentration, counter-screen for SRC2 inhibitor project (AID 652007; in the data active = inhibition above about 36%). Conditions: cell-based VP16 transactivation luciferase reporter, at 8.9 µM, stronger effect = higher value.
Assay [10] deals with Nuclear receptor coactivator 2 (Homo sapiens) (UniProt Q15596). The experiment in a line: inhibition of GAL4-SRC2 driven luciferase expression – cell-based, luminescence, HEK293, triplicate, confirmation (AID 652008;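 active = mean inhibition above 46.5%, the solvent-only control mean plus 3 SD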;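 note: 0% = DMSO-treated cells and 100% = Gossypol at 36 µM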). Conditions: HEK293 GAL4-SRC2 luciferase reporter, at 8.9 µM, stronger effect = higher value.

A number with no mark means an inactive call. Activity calls are given as the source filed them. Cut-off read from the data, not from the text of the source, unless noted: active = inhibition above about 33%; inactive = the rest.

Nuclear receptor coactivator 3 (Homo sapiens), sequence (Q9Y6Q9 whole entry, looked up, the tested form may be a part): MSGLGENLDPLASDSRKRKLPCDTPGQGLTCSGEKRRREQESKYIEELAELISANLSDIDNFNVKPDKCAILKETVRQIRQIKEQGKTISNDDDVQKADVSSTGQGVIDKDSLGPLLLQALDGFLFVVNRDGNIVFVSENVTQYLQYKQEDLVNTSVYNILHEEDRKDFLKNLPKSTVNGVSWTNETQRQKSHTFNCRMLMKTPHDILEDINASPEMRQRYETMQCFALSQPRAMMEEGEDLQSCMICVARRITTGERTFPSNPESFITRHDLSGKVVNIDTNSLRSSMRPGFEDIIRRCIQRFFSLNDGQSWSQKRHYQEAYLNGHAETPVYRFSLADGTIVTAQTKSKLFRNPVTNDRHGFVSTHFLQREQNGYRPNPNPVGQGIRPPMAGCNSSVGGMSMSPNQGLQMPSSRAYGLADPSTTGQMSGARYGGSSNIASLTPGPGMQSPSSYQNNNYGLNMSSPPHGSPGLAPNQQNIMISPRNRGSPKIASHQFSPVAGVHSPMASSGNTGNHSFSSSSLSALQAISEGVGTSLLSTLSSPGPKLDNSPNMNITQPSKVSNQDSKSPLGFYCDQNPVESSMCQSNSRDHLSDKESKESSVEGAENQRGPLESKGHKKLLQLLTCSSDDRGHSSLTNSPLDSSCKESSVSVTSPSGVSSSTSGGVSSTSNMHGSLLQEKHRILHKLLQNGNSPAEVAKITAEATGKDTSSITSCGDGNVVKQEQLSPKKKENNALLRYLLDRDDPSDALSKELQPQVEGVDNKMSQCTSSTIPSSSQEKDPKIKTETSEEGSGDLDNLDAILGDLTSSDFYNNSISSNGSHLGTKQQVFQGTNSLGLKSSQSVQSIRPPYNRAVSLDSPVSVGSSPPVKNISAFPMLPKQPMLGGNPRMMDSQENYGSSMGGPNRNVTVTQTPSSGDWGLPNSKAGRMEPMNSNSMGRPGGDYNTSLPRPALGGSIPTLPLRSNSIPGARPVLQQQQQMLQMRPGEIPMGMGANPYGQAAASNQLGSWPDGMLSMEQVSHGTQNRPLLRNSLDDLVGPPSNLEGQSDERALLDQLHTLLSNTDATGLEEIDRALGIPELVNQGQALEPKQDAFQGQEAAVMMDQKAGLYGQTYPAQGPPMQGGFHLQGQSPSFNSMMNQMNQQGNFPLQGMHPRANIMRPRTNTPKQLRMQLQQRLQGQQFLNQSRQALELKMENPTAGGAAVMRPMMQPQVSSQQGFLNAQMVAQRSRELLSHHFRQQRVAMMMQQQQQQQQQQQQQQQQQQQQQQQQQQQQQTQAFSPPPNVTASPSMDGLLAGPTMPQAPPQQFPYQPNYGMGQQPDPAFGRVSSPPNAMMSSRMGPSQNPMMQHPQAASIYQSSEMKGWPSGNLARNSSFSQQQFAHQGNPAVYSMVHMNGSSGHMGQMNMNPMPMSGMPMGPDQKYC
Nuclear receptor coactivator 1 (Homo sapiens), sequence (Q15788 whole entry, looked up, the tested form may be a part): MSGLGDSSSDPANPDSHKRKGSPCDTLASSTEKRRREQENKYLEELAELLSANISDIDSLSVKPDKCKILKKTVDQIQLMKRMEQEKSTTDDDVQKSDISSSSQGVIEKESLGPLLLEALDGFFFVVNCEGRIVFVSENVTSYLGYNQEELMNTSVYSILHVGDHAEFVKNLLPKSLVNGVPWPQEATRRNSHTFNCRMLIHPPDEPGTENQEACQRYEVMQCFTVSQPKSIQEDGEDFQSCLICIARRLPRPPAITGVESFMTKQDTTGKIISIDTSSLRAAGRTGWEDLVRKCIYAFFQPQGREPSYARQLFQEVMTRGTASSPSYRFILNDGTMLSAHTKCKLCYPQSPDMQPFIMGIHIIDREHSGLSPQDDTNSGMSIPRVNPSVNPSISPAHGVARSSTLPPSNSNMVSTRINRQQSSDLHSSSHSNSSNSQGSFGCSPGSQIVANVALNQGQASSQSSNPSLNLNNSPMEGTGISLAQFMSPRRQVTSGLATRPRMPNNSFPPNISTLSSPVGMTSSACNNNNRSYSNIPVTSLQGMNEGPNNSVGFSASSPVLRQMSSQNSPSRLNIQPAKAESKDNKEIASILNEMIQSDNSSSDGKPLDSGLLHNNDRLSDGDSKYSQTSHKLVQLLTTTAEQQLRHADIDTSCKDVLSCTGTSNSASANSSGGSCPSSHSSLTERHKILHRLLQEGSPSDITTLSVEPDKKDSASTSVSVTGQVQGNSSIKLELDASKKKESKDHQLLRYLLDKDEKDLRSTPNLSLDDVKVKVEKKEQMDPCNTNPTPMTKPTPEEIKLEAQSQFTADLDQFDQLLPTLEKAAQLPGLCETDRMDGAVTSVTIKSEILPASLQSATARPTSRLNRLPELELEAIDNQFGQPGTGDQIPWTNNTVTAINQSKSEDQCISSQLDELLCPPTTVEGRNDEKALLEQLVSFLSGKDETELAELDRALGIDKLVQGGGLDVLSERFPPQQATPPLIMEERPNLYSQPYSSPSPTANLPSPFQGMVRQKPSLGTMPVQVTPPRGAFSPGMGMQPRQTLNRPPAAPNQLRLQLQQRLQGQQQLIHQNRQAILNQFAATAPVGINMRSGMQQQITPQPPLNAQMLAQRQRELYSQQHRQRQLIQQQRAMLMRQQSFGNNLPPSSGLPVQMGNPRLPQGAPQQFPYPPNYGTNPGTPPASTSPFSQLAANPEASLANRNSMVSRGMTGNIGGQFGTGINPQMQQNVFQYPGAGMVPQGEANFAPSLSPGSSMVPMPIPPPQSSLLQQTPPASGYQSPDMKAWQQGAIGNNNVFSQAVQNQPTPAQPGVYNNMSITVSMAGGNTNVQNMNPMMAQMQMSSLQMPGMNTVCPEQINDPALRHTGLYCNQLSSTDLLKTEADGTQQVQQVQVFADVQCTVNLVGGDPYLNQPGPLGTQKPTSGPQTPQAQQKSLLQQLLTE
Steroidogenic factor 1 (Homo sapiens), sequence (Q13285 whole entry, looked up, the tested form may be a part): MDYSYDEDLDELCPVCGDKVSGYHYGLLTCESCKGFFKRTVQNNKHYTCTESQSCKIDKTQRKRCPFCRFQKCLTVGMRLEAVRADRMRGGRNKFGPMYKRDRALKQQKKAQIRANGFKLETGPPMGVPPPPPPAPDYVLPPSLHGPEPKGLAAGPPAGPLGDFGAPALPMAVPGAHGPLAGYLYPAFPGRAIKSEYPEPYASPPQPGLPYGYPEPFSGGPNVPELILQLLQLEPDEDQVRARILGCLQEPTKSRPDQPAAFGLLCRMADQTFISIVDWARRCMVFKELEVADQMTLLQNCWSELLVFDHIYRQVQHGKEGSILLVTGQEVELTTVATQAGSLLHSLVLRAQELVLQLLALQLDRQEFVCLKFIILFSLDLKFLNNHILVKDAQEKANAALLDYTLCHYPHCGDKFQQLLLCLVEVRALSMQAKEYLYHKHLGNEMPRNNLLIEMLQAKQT
Nuclear receptor coactivator 2 (Homo sapiens), sequence (Q15596 whole entry, looked up, the tested form may be a part): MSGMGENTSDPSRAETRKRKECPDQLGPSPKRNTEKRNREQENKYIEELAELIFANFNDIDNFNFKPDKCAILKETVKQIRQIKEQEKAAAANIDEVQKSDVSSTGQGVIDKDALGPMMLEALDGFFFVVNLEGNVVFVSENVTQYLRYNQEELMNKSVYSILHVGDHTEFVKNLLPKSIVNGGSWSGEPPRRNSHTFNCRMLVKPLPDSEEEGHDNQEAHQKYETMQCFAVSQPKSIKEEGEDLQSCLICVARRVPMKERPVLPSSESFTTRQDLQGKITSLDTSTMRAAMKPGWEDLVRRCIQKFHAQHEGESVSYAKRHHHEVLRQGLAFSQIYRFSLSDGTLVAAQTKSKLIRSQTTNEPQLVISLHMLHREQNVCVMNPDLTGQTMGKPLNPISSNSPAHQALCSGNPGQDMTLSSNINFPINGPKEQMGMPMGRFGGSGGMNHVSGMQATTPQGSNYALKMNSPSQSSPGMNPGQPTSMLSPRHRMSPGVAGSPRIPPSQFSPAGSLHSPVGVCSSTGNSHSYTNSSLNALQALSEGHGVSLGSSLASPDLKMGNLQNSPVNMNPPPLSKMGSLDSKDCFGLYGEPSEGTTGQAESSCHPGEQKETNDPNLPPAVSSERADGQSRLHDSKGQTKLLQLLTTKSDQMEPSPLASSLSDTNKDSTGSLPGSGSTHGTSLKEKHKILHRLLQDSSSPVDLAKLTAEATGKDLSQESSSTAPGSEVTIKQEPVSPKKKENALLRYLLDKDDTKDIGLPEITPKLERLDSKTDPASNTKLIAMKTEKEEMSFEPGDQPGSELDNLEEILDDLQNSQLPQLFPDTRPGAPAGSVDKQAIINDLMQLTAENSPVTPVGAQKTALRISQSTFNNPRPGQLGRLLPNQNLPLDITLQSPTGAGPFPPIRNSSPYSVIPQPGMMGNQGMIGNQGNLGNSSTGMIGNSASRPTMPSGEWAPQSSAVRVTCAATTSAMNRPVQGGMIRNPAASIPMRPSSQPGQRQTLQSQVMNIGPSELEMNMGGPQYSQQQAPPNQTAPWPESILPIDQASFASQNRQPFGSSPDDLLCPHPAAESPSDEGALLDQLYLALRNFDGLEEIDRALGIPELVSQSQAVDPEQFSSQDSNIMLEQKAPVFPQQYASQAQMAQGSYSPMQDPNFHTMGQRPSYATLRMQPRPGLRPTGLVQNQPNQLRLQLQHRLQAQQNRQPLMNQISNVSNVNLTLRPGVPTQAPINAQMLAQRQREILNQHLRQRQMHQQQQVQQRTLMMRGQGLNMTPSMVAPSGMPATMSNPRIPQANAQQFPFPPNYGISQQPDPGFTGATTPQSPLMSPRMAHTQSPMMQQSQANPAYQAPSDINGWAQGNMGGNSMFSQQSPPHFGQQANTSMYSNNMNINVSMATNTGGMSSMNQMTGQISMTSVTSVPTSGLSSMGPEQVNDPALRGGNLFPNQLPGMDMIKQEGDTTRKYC

Turning to `CCC(C)NC(=O)CCC(=O)OC1O[C@H]2OC3(C)CC[C@H]4[C@H](C)CCC(C1C)C24OO3` (some centres not stated), the inhibition in [1] was 63.7% (active); in assay [2], 83.6% (active); in [3], 47.4% (active); in assay [4], 82% (active); in assay [5], 75% (active); in assay [6], 102% (active). Moreover, the inhibition in assay [7] is 91.8% (active); in assay [8] it was 84.7% (active).
Turning to `CCC(C)(O)C(=O)OC1C(=O)OC2CC3C(C)=CC(O)C(O)C3(C)C3C4(O)OCC23C1C(C)C4O` (configuration not stated), the inhibition in assay [1] is 38.8%; in assay [2], 65.8% (active); in [3], 36.7%; in assay [4], 72% (active); in assay [5], 79.5% (active); in [6] it was 103% (active). Besides, the figures for the inhibition in assay [7] and in assay [8] were 92.4% (active) and 87% (active), respectively.
For `CC1=CC2OC3CC4OC(=O)C=CC=CC(C(C)O)OCC(O)C(C)CC(=O)OCC2(CC1O)C4(C)C31CO1` (configuration not stated), the inhibition is 98.7% (active) in assay [1]; 98.2% (active) in assay [2]; 97.4% (active) in assay [3]; 97.9% (active) in [4]; 96.3% (active) in assay [5]; 108% (active) in assay [6]. In addition, the inhibition in assay [7] is 96% (active); in assay [8], 97.5% (active); in assay [9] it was 79.8% (active); in assay [10], 70.1% (active).
For the compound `CC(=O)OC1CC2(O)C3CCC4CC(O)CCC4(C)C3CCC2(C)C1C1=CC(=O)OC1` (configuration not stated), the inhibition was 95.9% (active) in assay [1]; 84.3% (active) in assay [2]; 71.4% (active) in assay [3]; 83.3% (active) in assay [4]; 96.5% (active) in [5]; 111% (active) in assay [6]. Besides, the inhibition in [7] is 98.7% (active); in [8], 91.9% (active); in assay [9] it was 65.2% (active); in assay [10], 45.1%.
For the compound `Cc1ccc(-c2cc(-c3ccc(C)cc3)[n+](-c3ccccc3)c(-c3ccc(C)cc3)c2)cc1`, the inhibition in assay [1] was 79.8% (active); in [2], 82.6% (active); in assay [3] it was 48.3% (active); in [4], 80.6% (active); in [5], 84.5% (active); in assay [6] it was 111% (active). Besides, the inhibition in [7] is 94.8% (active); in assay [8], 95% (active).
Regarding `CCOc1ccc(-c2cc(C)[n+](CCc3ccc(OC)c(OC)c3)c(-c3ccc(OCC)cc3)c2)cc1`, the inhibition is 53.6% (active) in assay [1]; 69.7% (active) in assay [2]; 60% (active) in assay [3]; 73.4% (active) in [4]; 70% (active) in assay [5]; 104% (active) in assay [6]. For the same compound, the inhibition in [7] is 92.3% (active); in assay [8] it was 85.4% (active).
As to `O=c1[nH]c2ccccc2n1C1CCN(C(c2ccccc2OC(F)(F)F)c2nnnn2-c2ccc3c(c2)OCCO3)CC1` (configuration not stated), the inhibition in assay [1] is 27.6%; in assay [2], -1.84%; in assay [3], -23.1%; in assay [4], -0.24%; in assay [5], 61.8% (active); in [6] it was 37.3%. Further, the figures for the inhibition in assay [7] and in [8] were 43.7% (active) and 39.8% (active), respectively.
For the compound `CC(=O)OC1CC2OC3C=C(C)CCC3(C)C1(C)C21CO1` (configuration not stated), the inhibition in assay [1] is 98.2% (active); in assay [2], 95.5% (active); in assay [3], 94.2% (active); in assay [4], 95.1% (active); in [5], 95.2% (active); in [6] it was 111% (active). Further, the inhibition is 98% (active) in assay [7], 96.8% (active) in [8], 82.5% (active) in assay [9] and 76.1% (active) in [10].
Consider `COc1cc2cc(C(=O)N3CC(COS(C)(=O)=O)c4ccc(O)cc43)[nH]c2c(OC)c1OC` (configuration not stated), for which the inhibition in [1] is 97.5% (active); in assay [2] it was 96.2% (active); in assay [3], 96% (active); in assay [4], 95.7% (active); in assay [5], 98% (active); in assay [6] it was 111% (active). The values for the inhibition in [7] and in [8] were 99.2% (active) and 98.2% (active), respectively.
For the compound `CN(C)c1ccc(-[n+]2c(-c3ccccc3)cc(-c3ccccc3)cc2-c2ccccc2)cc1`, the inhibition is 84.6% (active) in assay [1]; 86.2% (active) in [2]; 52.3% (active) in assay [3]; 83.5% (active) in assay [4]; 79.2% (active) in assay [5]; 107% (active) in [6]. Moreover, the inhibition in [7] is 91.6% (active); in [8], 92% (active).
For `CC1CC(C)CC(C)C(O)C(C#N)=CC=CCC(C2CCCC2C(=O)O)OC(=O)CC(O)C(C)C1` (configuration not stated), the inhibition in assay [1] was 97.5% (active); in assay [2], 95.6% (active); in assay [3], 89.6% (active); in assay [4], 94.4% (active); in assay [5], 95.8% (active); in assay [6] it was 110% (active). Besides, the inhibition in assay [7] is 97.9% (active); in assay [8], 98.7% (active); in assay [9] it was 78.4% (active); in [10], 78.7% (active).
Consider `COc1ccc(CC2NCC(O)C2OC(C)=O)cc1` (configuration not stated), for which the inhibition in assay [1] is 98.6% (active); in [2], 96.7% (active); in assay [3] it was 96.2% (active); in assay [4] it was 96.6% (active); in [5] it was 96.6% (active); in assay [6] it was 111% (active). Further, the inhibition is 98.3% (active) in assay [7], 96.1% (active) in assay [8], 84.6% (active) in [9] and 82.5% (active) in assay [10].
As to `CC12CCC3C(CCC4(O)CC(O)CCC34C=NO)C1(O)CCC2C1=COC(=O)C1` (configuration not stated), the inhibition was 94.5% (active) in assay [1]; 84.4% (active) in [2]; 61.1% (active) in [3]; 82.2% (active) in assay [4]; 96.3% (active) in assay [5]; 110% (active) in [6]. Further, the inhibition in assay [7] is 98.2% (active); in assay [8], 89.2% (active); in assay [9], 54.3% (active); in assay [10], 29.4%.
For `CCC1(OC(=O)CN)C(=O)OCc2c1cc1n(c2=O)Cc2cc3ccccc3nc2-1` (configuration not stated), the inhibition is 94.9% (active) in [1]; 82.8% (active) in assay [2]; 56.9% (active) in assay [3]; 77.3% (active) in assay [4]; 84% (active) in assay [5]; 103% (active) in assay [6]. Also, the inhibition in assay [7] was 90.9% (active); in assay [8], 82% (active).
Regarding `CC1CC(C)(O)CC(C(O)CC2CC(=O)NC(=O)C2)C1=O` (configuration not stated), the inhibition was 96.7% (active) in assay [1]; 95.7% (active) in assay [2]; 89.7% (active) in assay [3]; 94.9% (active) in assay [4]; 96.2% (active) in assay [5]; 110% (active) in assay [6]. The inhibition in [7] was 98.5% (active); in [8], 98.1% (active).

The values are drawn from PubChem BioAssay.
